TRPM1 prom inh – reduces MITF-dependent TRPM1 promoter luciferase signal. inhibition, % at 12.5 µM. hit rate 0.83% among 330,000. SK-MEL-5 TRPM1 promoter luciferase, 24 h. AID 488899;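 active = mean inhibition across replicates of 60% or more, whatever share of single replicates reaches that level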
Peg3 promoter – Peg3 promoter activity inhibition; hit rate 1.7% among 360,000; AID 588405; inhibition, % at 20 µM; HeLa PEG-Prom luciferase reporter, luminescence, overnight;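 active = inhibition of at least 50% at 20 µM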
KKLEB cytotox – CF airway cell cytotoxicity counter-screen | KKLEB CF airway cells viability, ATPlite luminescence, overnight; stronger effect = lower value; cells stimulated with P. aeruginosa culture filtrate | activity change (cytotoxicity), % at 5 µM | hit rate 0.36% among 360,000;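 active = corrected activity change at or below -50% at 5 µM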
Beta2AR agonist – activates human beta-2 adrenergic receptor causing internalization. P07550. Am2.2-beta2AR cells, FAP receptor internalization, flow cytometry. response, % (no concentration beside the values). hit rate 0.43% among 340,000. AID 504454;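 active = response above a set limit, near 3 SD of response in nonfluorescent compounds, cut at about 42% in these data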
Target sequence (P07550 whole entry, looked up): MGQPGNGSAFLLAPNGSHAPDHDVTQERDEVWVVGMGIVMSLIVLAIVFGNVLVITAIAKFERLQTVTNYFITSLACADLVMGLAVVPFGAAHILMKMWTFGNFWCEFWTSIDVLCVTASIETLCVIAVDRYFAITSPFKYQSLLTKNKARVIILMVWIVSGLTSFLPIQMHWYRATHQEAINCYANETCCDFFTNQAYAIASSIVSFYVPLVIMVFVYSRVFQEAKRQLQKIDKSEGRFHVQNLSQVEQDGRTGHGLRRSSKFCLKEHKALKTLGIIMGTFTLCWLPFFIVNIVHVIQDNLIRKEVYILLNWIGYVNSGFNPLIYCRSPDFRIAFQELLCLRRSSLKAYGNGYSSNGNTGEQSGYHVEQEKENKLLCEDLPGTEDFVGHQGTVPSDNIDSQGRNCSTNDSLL
HIF-2a inh – HIF-2a inhibition; 786-0 RCC cells HIF-2a reporter, luciferase luminescence, overnight; inhibition, % at 18.8 µM; hit rate 0.72% among 360,000;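 active = inhibition of the luminescence signal of 40% or more relative to plate controls, in a single-dose primary screen at 18.75 µM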
CF NFkB inh – cystic fibrosis NF-kB activation inhibition. KKLEB NF-kB-GFP reporter, PAF-induced, GFP fluorescence overnight. inhibition, % at 5 µM. hit rate 0.86% among 360,000;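 active = at least 50% inhibition at 5 µM, scaled per plate between neutral and stimulator controls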;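 note: PAF is a Pseudomonas aeruginosa culture filtrate used as stimulus; plate controls were PAF-stimulated DMSO wells for no effect and unstimulated DMSO wells for full effect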
Beta2AR ag CP1 – agonists of human beta-2 adrenergic receptor | AID 540358 | hit rate 25% among 1,100 | Am2.2-beta2AR cells, FAP surface receptor, flow cytometry; stronger effect = lower value | percent response (surface receptor), % at 10 µM | shares compounds with Beta2AR agonist;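 active = surface receptor percent response at or below 58%, roughly 3 SD from nonfluorescent compounds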
FAP fluor counter – fluorescence artifact in beta-2AR agonist FAP counterscreen; AID 588765; Am2.2 cells, FAP fluorogen flow cytometry; stronger effect = lower value; 1,100 tested, under 10 active; calls only at 10 µM; shares compounds with Beta2AR agonist;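 active = percent response below a set limit in fluorescence channel 1 and below 50% in channel 8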
Numbers without * were called inactive; i = inactive; · = no result given. Compounds with a hit are over-represented: about 2.8% of the library has one in this group of screens.

SMILES	TRPM1 prom inh	Peg3 promoter	KKLEB cytotox	Beta2AR agonist	HIF-2a inh	CF NFkB inh	Beta2AR ag CP1	FAP fluor counter
CCOC(=O)c1ccccc1NC(=O)COC(=O)CCCOc1ccccc1	4.9	13.3	2.2	1.9	3.7	-1.9	·	·
COc1ccccc1Nc1nc(NCc2ccco2)c2ccccc2n1	·	-47.5	-12.0	8.0	-80.5	4.3	124.6	i
O=C(Nc1ccc2nc(-c3cccs3)c(-c3cccs3)nc2c1)N1CCOCC1	7.2	28.6	6.3	59.1*	17.3	-23.0	20.2*	i
CC(C)(C)C(=O)Nc1ccccc1N1CCN(c2ccc(F)cc2)CC1	0.6	5.3	-9.3	66.8*	12.7	16.2	105.4	i
COc1ccc(-c2cc(C)no2)cc1S(=O)(=O)N1CCOc2ccc(Cl)cc21	22.3	16.3	-19.3	46.4*	2.4	27.3	121.1	i
COc1ncnc2c1oc1nc(C)c3c(c12)CC(C)(C)OC3	·	6.3	-7.1	8.6	16.2	-6.3	78.8	i
Oc1ccc(NC(=S)N=Nc2c(O)[nH]c3ccc(Br)cc23)cc1	40.4	39.7	-16.0	15.1	3.9	43.6	·	·
COc1ccc2[nH]c(C(=O)N/N=C/c3ccccc3OC)cc2c1	8.4	22.1	-6.0	6.5	-34.1	1.1	·	·
COc1ccc(-c2sc3cc(OC)c(OC)cc3c2C#CC2(O)CCCCC2)cc1	-16.4	12.6	-5.9	5.7	-3.7	19.7	·	·
CCCS(=O)(=O)NC(=O)C1(C)CCN(C(=O)Cc2ccc3ccccc3c2)C1 (stereo not drawn)	·	17.7	5.6	·	18.8	-13.4	·	·
O=C1NC[C@H](Cc2ccccc2)N(CC2CCN(CCCC3CCCC3)CC2)C1=O	-5.0	-5.0	10.6	-7.2	11.0	-14.7	·	·
CCOC(=O)COc1cccc2c(=O)n(CC(=O)NCc3ccc(F)cc3)ccc12	43.1	-9.7	-1.9	50.6*	5.8	14.6	73.5	i
COCC(=O)N1C[C@H]2CON(C)[C@H]2C[C@H]1c1ccc(N2CCCCC2)cc1	·	8.5	-8.4	·	12.2	3.5	·	·
CCc1cc(-c2cnnn2Cc2ccccc2)ccc1-c1cn(CC(C)C)nn1	·	6.3	1.8	·	2.9	-0.2	·	·
O=[N+]([O-])c1ccc(S(=O)(=O)c2cccc(C(F)(F)F)c2)nc1	83.2*	99.6*	-39.4	56.7*	51.6*	88.6*	24.2*	i
CCOc1ccc2nc(N3C(=O)CNC3=S)sc2c1	-17.8	-158.2	13.2	3.2	-147.2	-0.4	103.5	i
COc1ccc(C(=O)NCCN2CCCC2)cc1	3.7	17.9	10.1	-4.6	15.8	-10.5	·	·
Cn1nnnc1SCSc1nnnn1C	3.9	5.8	9.6	-2.6	-12.4	-0.5	·	·
O=C(Nc1cnn(Cc2c(Cl)cccc2Cl)c1)C(c1ccccc1)c1ccccc1	-2.3	-5.6	10.6	43.4*	16.5	-11.7	93.3	i
CC(C)CC(=O)Nc1ccccc1N1CCN(c2ccc(F)cc2)CC1	-2.4	7.7	-3.8	-0.8	11.9	9.7	·	·
CN1CCN(Cc2cc(COCc3ccccc3)c3cccnc3c2O)CC1	79.2*	40.7	5.3	28.5	11.3	8.9	90.4	i
COc1cccc(CN2CCC(Oc3ccc(C(=O)N4CCCCC4)cc3)CC2)c1	-7.1	5.2	0.7	18.7	17.4	-12.9	117.7	i
COc1ccc(-n2c(Cc3cc(=O)[nH]c(=O)[nH]3)nnc2SCC(=O)NC2CCCC2)cc1	3.1	5.1	15.2	51.7*	3.9	2.5	88.0	i
COc1ccc(-n2ccnc(SCC(=O)NC3CCCCC3)c2=O)cc1	-23.7	-5.1	-5.1	92.7*	2.2	7.1	103.3	i
Cc1ccc(NC(=S)NNC(C)(C)C)cc1	-13.6	-29.1	6.3	1.0	-68.1	-2.1	103.5	i
SMILES	TRPM1 prom inh	Peg3 promoter	KKLEB cytotox	Beta2AR agonist	HIF-2a inh	CF NFkB inh	Beta2AR ag CP1	FAP fluor counter
CC1CCN(S(=O)(=O)c2ccc(C(=O)Nc3nnc(-c4ccco4)o3)cc2)CC1	13.1	28.6	-8.2	50.7*	7.9	17.1	96.8	i
COc1ccc(OCC(=O)Nc2ccc(NC(=O)c3cccs3)cc2)cc1	-13.5	-52.4	-4.0	54.5*	3.8	2.0	74.5	i
COCc1ccc(CN2CCC(C(=O)Nc3cccc(-c4cscn4)c3)CC2)o1	16.5	8.7	4.8	-1.2	7.5	-8.8	·	·
O=S(=O)(Nc1ccc(-c2nnc(SCc3ccc(Cl)cc3)o2)cc1)c1ccccc1	5.6	22.7	15.5	43.1*	16.8	-28.3	113.7	i
C[C@H]1CN([C@@H](C)CO)S(=O)(=O)c2ccc(-c3ccccc3)cc2O[C@H]1CN(C)C(=O)C1CCC1	·	21.1	1.3	·	-1.4	-0.3	·	·
Cc1ccc(/C=N/NC(=O)c2cc3c(ccc4ccccc43)o2)o1	-30.6	-57.4	10.9	10.6	-76.4	-41.2	·	·
O=C(Nc1ccc2oc(-c3ccccc3F)nc2c1)c1ccccc1F	-71.1	-275.8	-10.6	13.7	-326.5	-28.8	109.7	i
COC(=O)c1cccc2c1-c1ccccc1/C2=N\NC(N)=O	17.6	41.8	2.3	22.3	13.7	-106.8	·	·
NC(=O)N/N=C\c1cc(Br)ccc1O	-4.0	12.9	14.0	5.0	12.2	1.1	·	·
COCc1ccc(CN2CCCC(C(=O)Nc3ccc(-c4cccc(OC)c4)cc3)C2)o1 (stereo not drawn)	3.4	-6.9	-18.4	29.6	-45.5	16.4	116.2	i
COc1ccc(C(=O)c2ccc(N(C)C)cc2)c(OC)c1	-7.6	-5.7	-12.6	-5.0	-64.2	17.1	·	·
O=C(Nc1ccc(-c2cccc(F)c2)cc1)C1CCCN(Cc2ccccn2)C1 (stereo not drawn)	-13.8	20.0	-18.3	0.2	-9.8	36.4	110.4	i
CCCC(C)(C)C(=O)N1CCC1(C)C(=O)NS(=O)(=O)c1ccc(Cl)cc1 (stereo not drawn)	·	22.6	1.2	·	7.8	-7.1	·	·
Cc1cccc(N2CCN(C3C(=O)Nc4ccccc4-n4nnnc43)CC2)c1C (stereo not drawn)	·	·	·	·	20.0	·	·	·
Nc1c(C(=O)Nc2ccccc2)sc2nc3c(c(-c4ccco4)c12)CCC3	-22.1	-104.9	-5.9	17.1	-225.7	11.7	·	·
COc1ccc(CN2CCC(Oc3ccc(C(=O)N4CCCCC4)cc3)CC2)cc1C	-6.4	3.2	-6.1	33.3	5.9	3.6	85.0	i
O=C1C2CCCCN2C(=O)N1CCCCN1CCN(c2cccc(C(F)(F)F)c2)CC1 (stereo not drawn)	-4.8	22.3	-11.5	59.3*	10.1	15.1	69.9	i
COc1ccc(NC(=O)c2cccc(N3C(=O)c4cccc([N+](=O)[O-])c4C3=O)c2)cc1	-8.7	-10.9	11.3	-3.7	8.2	-15.1	91.0	i
